In ChEMBL document CHEMBL4513216, “Probing the Open Global Health Chemical Diversity Library for Multistage-Active Starting Points for Next-Generation Antimalarials” (ACS Infect Dis, 2020):
Out of some 68,000 compounds screened, about 2,700 (4%) showed an effect of 50% or more. The entries come from a sample that favours strong results as a whole.

Test system: Plasmodium berghei
Assay: Screen against P. berghei liver stage (PbLuc), transformed with Luciferase, at 2uM
Assay type: functional, HepG2
Settings: tested at 2 uM

| Compound | INHIBITION [%] |
| --- | --- |
| COCCOC(=O)N1CCC(c2nccn2CC2CC2)CC1 | -1.87 |
| Cc1nnc([C@]23COC[C@H]2CN(Cc2nccs2)C3)o1 | 51.36 |
| CCC(CC)c1cc(CNC(=O)N2CCC[C@@H]2CO)on1 | -1.89 |
| CC(=O)N1Cc2ccccc2C[C@H]1C(=O)N(C)CCc1ccccn1 | 8.73 |
| Cc1ccc(C(=O)N2CCN(C)C3(CCC(=O)N(C)CC3)C2)c(F)c1 (centres undefined) | 18.22 |
| Cc1ccc2c(c1)C(NCc1ncnn1C)CC2 (centres undefined) | 38.67 |
| Cc1nc(C(=O)NC2CCN(CCOc3ccc(Br)cc3)CC2)cs1 | 31.51 |
| CC(Cn1cccn1)NCC(=O)NCCc1cccs1 (centres undefined) | 66.99 |
| CCO[C@H]1CO[C@@]2(CCN(Cc3ccc4c(c3)OCO4)C2)C1 | -23.42 |
| Cc1ccccc1C(CC(=O)NCc1n[nH]c(N)n1)c1ccccc1 (centres undefined) | 28.1 |
| Cc1ccc2c(c1)c(Sc1ccccc1)c(CC(=O)O)n2C | -36.84 |
| O=C(COc1ccc(F)cc1F)N1CCOCC(O)(CN2CCCC2)C1 (centres undefined) | 9.43 |
| COC(=O)c1ccc(NC(C)c2ccc3c(c2)CCC(=O)N3)nn1 (centres undefined) | 34.22 |
| Cc1nc(NCCO)cc(C(C)Cn2nc(C)c(C)c2C)n1 (centres undefined) | -16.2 |
| COc1ncccc1CNC(=O)c1cc(F)cc(Br)c1 | 58.69 |
| COc1ccc(C[C@H]2CN(C3CCOCC3)CC[C@@H]2OCC2CC2)cc1 | 21.06 |
| CS(=O)(=O)N1Cc2nccn2CC(Cn2ncccc2=O)C1 (centres undefined) | -9.42 |
| CC(=O)N1CCN(C(C)c2nnc(CC(C)C)o2)CC1 (centres undefined) | 2.02 |
| CN1CCN(c2cnn(CCn3cccn3)c(=O)c2)CC1 | 26.14 |
| Cn1nccc1CCC(=O)N1CCC(c2cnccn2)CC1 | -14.13 |
| CCC(=O)N1CCN(c2nc(C)nc3c(C)nn(C)c23)CC1 | 13.72 |
| O=C(c1cnccn1)N1C[C@@H]2OCC(=O)N(CC3CCCCC3)[C@@H]2C1 | -26.14 |
| CS(=O)(=O)Cc1nc(CN2CC=C(c3ccccc3)CC2)cs1 | -4.26 |
| COCCN1C(=O)[C@@H]2CC[C@H]1CN(Cc1nnc(C3CC3)o1)C2 | 29.18 |
| O[C@@H]1CCN(CC2CC2)[C@H]1Cc1ccccc1 | -17.26 |
| COCCN1C(=O)[C@@H]2CC[C@H]1CN(c1nccc(C)n1)C2 | -1.56 |
| CCc1cc(=O)n(CC(=O)N2CCCC2)c(-c2ccc(F)cc2)n1 | 22.13 |

| Compound | INHIBITION [%] |
| --- | --- |
| Cc1cccc(COC[C@H]2CC[C@H]3[C@H](CCN3C(=O)CC3CC3)O2)n1 | 9.79 |
| Cc1cc(CN2C[C@@H]3CN(C(=O)c4cccn4C)CCO[C@@H]3C2)no1 | 9.45 |
| Cc1nnc([C@H]2C[C@H]3OCC[C@H]3N(S(=O)(=O)N(C)C)C2)o1 | 11.18 |
| O=C(NCCc1nnc2n1CCC2)NCC1(c2ccc(F)cc2)CC1 | 81.42 |
| Cc1nc(O)c2nnn(C[C@H]3CCCN3C(=O)c3ccccc3C)c2n1 | 83.57 |
| CSCC(=O)N1CCCC1c1noc(C2CC2)n1 (centres undefined) | 27.44 |
| Cc1cc(C(=O)N2CCC(Nc3cccnc3)CC2)c(C)s1 | 22.36 |
| O=C(NCc1nnc2n1CCC2)N(Cc1ccco1)C1CC1 | 17.52 |
| CNc1nccnc1C1CCN(C(C)C)CC1 | -5.95 |
| COc1cc(N2CCC3(CCCN3Cc3cnn(C)c3)CC2)ncn1 | 30.09 |
| CCc1cc(NC(=O)C2CCCN(C(=O)c3ccncc3)C2)[nH]n1 (centres undefined) | -7.81 |
| COC(=O)C(NC(=O)CC(C)C)c1cc(F)ccc1F (centres undefined) | 29.12 |
| Cc1cnn(CC2CCCN2C(=O)c2ccccc2-n2cccn2)c1 (centres undefined) | 76.38 |
| COC(=O)[C@H]1CN(C(C)=O)CCN1C(C)=O | 56.21 |
| CCN1C(=O)C(c2ccccc2)CC12CCN(Cc1cccnc1)CC2 (centres undefined) | 52.36 |
| CC(C)=CCN1CCN(CCCc2ccccc2)[C@H]2CS(=O)(=O)C[C@H]21 | 7.29 |
| CN(Cc1ccc(O)cc1)C(=O)NC1CCCN(c2ncccn2)C1 (centres undefined) | 36.95 |
| COc1ncccc1C(=O)N(C)Cc1nc(-c2ccccn2)no1 | 16.37 |
| Cn1ccc(CN2CCC(NC(=O)C3CCCCC3)CC2)cc1=O | -24.26 |
| CN(Cc1ccco1)[C@@H]1CN(Cc2ccc(F)cc2)[C@@H]2CCCO[C@H]12 | -12.36 |
| CC(NC(=O)c1ccc(Cl)cc1)c1nnc(SCC(=O)O)n1C (centres undefined) | 4.37 |
| CC(=O)N1CCCN(C(=O)c2ccc(=O)n(C)c2)c2ccccc21 | 28.18 |
| O=C1COC2(CCN(Cc3cccs3)CC2)CN1c1ccsc1 | 55.7 |
| O=C(c1ccccc1)N1CCN(CC2CCOc3ccccc3C2)CC1 (centres undefined) | 1.88 |
| Cc1cc(C[S+]([O-])CC(=O)NCc2ccccc2)no1 (centres undefined) | -15.28 |
| Cc1cccc(-c2nccnc2C2CCN(C)CC2)c1C | -25.17 |
| COC(=O)CSc1nnc(CCNC(=O)OC(C)(C)C)o1 | 25.59 |
